High-throughput results (PubChem)
The list is not random: actives were taken first. Their share in the collection is about 10%.
VP16 counter: Gal4-VP16 reporter inhibition counter-screen. hit rate 3.5% among 310,000. Potency, µM (highest dose often 53.6 µM), without a hit: at the highest dose activity, negative = inhibition, most hits filed as inhibitors. AID 2546. Drosophila S2 Gal4-VP16 UAS-luciferase, luminescence, 20 h;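 further: Gal4-VP16 expression switched on by copper sulfate through the metallothionein promoter; on the % scale 0 is the no-effect control and ±100 the full control effect; nearly all actives have a fitted effect of over 50% in size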
RORgamma inh: inhibitors of mouse ROR gamma transcriptional activity. hit rate 5.4% among 310,000. Potency, µM (highest dose often 53.6 µM), inactives show top-dose activity change, negative = inhibition, actives largely listed as inhibitors. P51450. Drosophila S2 Gal4-RORgamma UAS-luciferase reporter, 20 h. AID 2551; further: on the % scale 0 is the no-effect control and ±100 the full control effect; nearly all actives have a fitted effect of over 60% in size
Target sequence (P51450 whole entry, looked up, the tested form may be a part): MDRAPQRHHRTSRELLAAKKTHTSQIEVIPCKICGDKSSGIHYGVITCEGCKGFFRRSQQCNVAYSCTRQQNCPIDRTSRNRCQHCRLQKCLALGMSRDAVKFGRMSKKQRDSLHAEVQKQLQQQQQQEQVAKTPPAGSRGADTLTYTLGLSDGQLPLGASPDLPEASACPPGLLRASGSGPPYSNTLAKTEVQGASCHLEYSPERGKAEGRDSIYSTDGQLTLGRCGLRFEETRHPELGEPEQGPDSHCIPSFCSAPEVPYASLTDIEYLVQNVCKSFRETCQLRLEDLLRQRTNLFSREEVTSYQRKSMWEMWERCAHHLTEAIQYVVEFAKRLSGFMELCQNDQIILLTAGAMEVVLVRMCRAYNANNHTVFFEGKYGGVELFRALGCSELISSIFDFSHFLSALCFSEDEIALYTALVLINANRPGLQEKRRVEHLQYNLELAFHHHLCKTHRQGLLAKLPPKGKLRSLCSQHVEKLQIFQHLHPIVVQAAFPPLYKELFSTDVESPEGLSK
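In this cell-based reporter format, copper sulfate (700 uM final) drives Gal4–ROR gamma fusion expression from a metallothionein promoter in Drosophila Schneider cells; compounds preincubated 1 hr, reporter read after 20 hr at ambient temperature.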
MCF10A rerep: induces DNA re-replication in MCF 10a normal breast cells; MCF 10A DNA re-replication, Hoechst nuclear intensity, 48 h; Potency, µM (series often up to 46.1 µM), inactives show at the top dose activity, positive = re-replication, most hits filed as activators; hit rate 2.9% among 350,000; AID 624296; further: % of control where 0% means no effect; nearly all actives have a fitted effect of over 50% in size
SW480 rerep: DNA re-replication induction in SW480 cells; AID 624297; hit rate 1.8% among 340,000; Potency, µM (top dose mostly 46.1 µM), for inactives: at the highest dose re-replication activation, actives largely listed as activators; SW480 DNA re-replication, Hoechst DNA content imaging, 48 h; further: % of control where 0% means no effect; nearly all actives have a fitted effect of over 55% in size
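Readout is total intensity of Hoechst-stained nuclei, excited at 405 nm and collected at 500-530 nm. Compound treatment lasted 48 hr at 37 C in 5% CO2 before staining.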
KB-3-1 cytotox: KB-3-1 parental cell cytotoxicity; KB-3-1 viability, CellTiter-Glo ATP luminescence, 72 h; Potency, µM (series often up to 46.1 µM), hits mostly cytotoxic; hit rate 1.4% among 400,000; further: on the % scale 0 is the no-effect control and ±100 the full control effect; nearly all actives have a fitted effect of over 60% in size
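Viability of parental KB-3-1 cells, measured by CellTiter-Glo luminescence, followed a 72 h incubation at 37 °C with pinned compounds in phenol-red-free DMEM containing 10% FBS.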
KB-V1 MDR tox: kills drug-selected multidrug resistant KB-V1 cells. Potency, µM (top dose mostly 46.1 µM), most hits filed as cytotoxic. KB-V1 MDR cells viability, CellTiter-Glo, 72 h. hit rate 3.4% among 400,000; further: on the % scale 0 is the no-effect control and ±100 the full control effect; nearly all actives have a fitted effect of over 60% in size
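KB-V1 MDR subline cells in DMEM (phenol-red free, 10% FBS) exposed to compounds in qHTS concentration series for 72 h at 37 degrees C. Viability read by CellTiter-Glo luminescence; concentration-effect curves fitted after normalization and correction.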
* = called active by the depositor; i = inactive; ? = inconclusive; / = no result given; [ ] = dose if it differs, or a comment. The call rests on the fitted dose curve; in most records, active means well fitted curve in the direction sought with a large enough effect; inconclusive means small, poorly fitted or top-dose-only effect, or another doubt; inactive means no such curve, though single readings can be large; an effect the other way counts as inactive or inconclusive. Potency means the concentration at half of the fitted maximal effect.

SMILES	VP16 counter	RORgamma inh	MCF10A rerep	SW480 rerep	KB-3-1 cytotox	KB-V1 MDR tox
COc1ccc(/C=C/C(=O)c2ccc3c4c(cccc24)CC3)cc1OC	-9%	?	18µM*	?	?	16µM*
CCOC(=O)C(C(=O)OCC)C(Nc1ccc(Br)cc1)c1ccccc1 (stereo not given)	?	11µM*	?	?	?	i
COc1ccc(NC(=O)N2CC3(CCN(C(=O)c4ccc(OC)cc4)CC3)C2)cc1	10%	-18%	/	/	/	/
CC1(C)CC(=O)C(C=Nc2ccccc2)=C(O)C1	5%	32%	2%	-4%	i	i
NCCC[C@@H](CC(=O)N[C@@H]1CCCC[C@H]1C(=O)N[C@H](CC(=O)N[C@@H](CCC(=O)O)CC(=O)O)Cc1c[nH]c2ccccc12)NC(=O)C[C@H](Cc1ccccc1)NC(=O)[C@@H]1CNCC[C@H]1N	-14%	14%	/	/	/	/
COc1ccc(NC(=S)N2CCN(C/C=C/c3ccccc3)CC2)cc1	?	?	8%	3%	i	?
COc1ccc(C(=O)O/N=C(\N)c2ccccn2)c(OC)c1	?	?	0%	-4%	?	i
N=c1n(Cc2ccccc2)c2ccccc2n1Cc1ccccc1	-8%	27%	?	23µM*	?	18µM*
CCOc1ccc(NC(=O)Cn2c(=O)n(CCc3ccccc3)c(=O)c3c4c(sc32)CN(C(C)=O)CC4)cc1	/	/	/	/	i	i
CCC/C=C(\CCC)C(NS(=O)(=O)CC12CCC(CC1=O)C2(C)C)c1ccc(C(=O)OC)cc1 (stereo not given)	-20%	7%	/	/	/	/
CCN(c1ccccc1)S(=O)(=O)c1ccc(C(=O)Nc2c(C)n(C)n(-c3ccccc3)c2=O)cc1	/	/	-3%	1%	i	i
C=C(C)c1cccc(C(C)(C)NC(=O)N2CCN(C)CC2)c1	5%	-29%	-10%	3%[9.22 µM]	i	i
CC(C)c1ccc(-c2noc(C3CCCN(C(=O)c4ccc(F)cc4F)C3)n2)cc1 (stereo not given)	8.9µM*	?	12µM*	?	?	?
CCOC(=O)c1cc2c(ccn2C)n1CC(=O)N(Cc1ccccc1)c1ccc(F)cc1	?	-1%	?	18%	i	?
Cc1ccc(NC(=O)Nc2cnccn2)cc1	-9%	0%	5%	12%	i	i
Cc1nc2c(-c3ccc(Cl)cc3)c(C)[nH]n2c(=O)c1Cc1ccccc1	?	1.4µM*	?	?	i	?
Cc1ccc(C(C)C)c(OCC(=O)Nc2ccccc2N2CCN(C)CC2)c1	13µM*	?	?	-1%	?	?
CCc1ccc(NC(=O)CN2C(=O)C3(SCC(=O)N3c3ccccc3)c3ccccc32)cc1 (stereo not given)	/	/	/	/	i	i
CC(=O)O[C@H]1C2=CO[C@H](C)[C@H]3[C@H]4C5=C([C@H](O)[C@H]6O[C@@H]6C5=O)[C@H](O[C@H]4C)[C@@]23C(=O)[C@H]2O[C@@H]21	-4%[10 µM]	?	/	/	/	/
Cc1cc(O)c(C=O)c2c1C(=O)Oc1c(COC(=O)/C=C/C(=O)O)c(O)c(C(=O)O)c(C)c1O2	-6%	35%	/	/	/	/
COc1ccc2cc(-c3nnc(Nc4ccccc4)s3)c(=O)oc2c1	/	/	/	/	i	i
Cc1noc(Cn2c(=O)c3cc4c(cc3n(CC(=O)Nc3cccc(Cl)c3)c2=O)OCO4)n1	/	/	/	/	i	i
CN(C(=O)c1ccc(-c2ccccc2)cc1)C1CCCCC1	/	/	0%	-41%	i	i
Cc1cccc(OCc2nnc(SCC(=O)N3c4ccccc4CCc4ccccc43)o2)c1	7%	4%	-7%	-2%	i	?
CCOC(=O)c1cnc(-n2nc(C)cc2C)[nH]c1=O	-27%	6.3µM*	8%	5%	i	i
SMILES	VP16 counter	RORgamma inh	MCF10A rerep	SW480 rerep	KB-3-1 cytotox	KB-V1 MDR tox
Cc1cc2ccccn2c1C(=O)c1cccc([N+](=O)[O-])c1	-6%	26%	?	21%	?	?
COC(=O)c1[nH]c2cc(OC)ccc2c1NC(=O)CN1CCN(c2cccc(C)c2)C(C)C1 (stereo not given)	-11%	21%	?	15%	?	21µM*
O=C(NC(=S)NCCCN1CCOCC1)c1ccc(Br)cc1	-84%	?	-6%	-2%	i	?
Cc1cccc2sc(NNC(=O)C3=COCCO3)nc12	13µM*	2.2µM*	6%[9.22 µM]	0%	i	i
CCOC(=O)Cc1cc(=O)n2[nH]cc(-c3ccc(Cl)cc3)c2n1	?	11µM*	11%	-10%	i	i
Cc1ccc(NC(=O)N(Cc2c[nH]c3ccccc23)C2CCCCCC2)cc1C	/	/	/	/	i	?
CCOC(=O)[C@]12CCCC=C1N(Cc1cccc3ccccc13)C(=O)[C@H](CC(=O)N1CCCCC1)C2	/	/	/	/	?	9.2µM*
COc1cc(/C=C2\SC(=S)N(CCC(=O)Nc3cccc(O)c3)C2=O)cc(OC)c1OC	?	28%	?	-3%	i	i
COc1cccc(Nc2ncc3nc(C)c(=O)n(Cc4cccs4)c3n2)c1	-12%	0%	/	/	/	/
CCCCNC(=O)Nc1nnc(-c2ccc(OCC)cc2)o1	5.6µM*	7.1µM*	-8%	1%	i	i
CC(C)COC(=O)N1CCCC1C(=O)O (stereo not given)	-2%	23%	6.5µM*	0.73µM*	i	i
CCc1ccc(C(=O)NC(=S)Nc2ccc(N3CCOCC3)cc2)cc1	18µM*	5µM*	10%	4%	i	18µM*
O=C(NNc1nc2c(F)cc(F)cc2s1)C1=COCCO1	-27%	8.9µM*	1%	-1%	i	i
CC1CCC(C(=O)NC(C(=O)N2CCc3ccccc3C2)C(C)C)CC1 (stereo not given)	1%	4%	9%	-1%	i	i
C=CCNC(=S)NNC(=O)COc1cccc(Cl)c1	8.9µM*	1.3µM*	-19%	?	i	i
O=C(Cc1ccc(Br)cc1)NC1CCN(Cc2ccccc2)CC1	-6%	45%	?	4%	?	18µM*
Cc1cccc(NC(=S)N(CCN(C)C)C(C)c2ccccn2)c1 (stereo not given)	-13%	11µM*	4%	-3%	i	i
S=c1[nH]cnc2scc(-c3ccc(Br)cc3)c12	0.63µM*	0.5µM*	?	12µM*	?	?
Cc1ccc2nc3c(cc(C(=O)NCCc4ccccc4)c(=N)n3CCCN3CCOCC3)c(=O)n2c1	6%	0%	4.6µM*	4.6µM*	i	i
CC1CCC(NS(=O)(=O)c2ccc(Cl)s2)CC1 (stereo not given)	/	/	?	0%	i	i
CC1CC(C)CN(C(=O)/C(=C\c2ccccc2)c2ccccc2)C1 (stereo not given)	-8%	-2%[10 µM]	21µM*	-23%	?	8.2µM*
COc1ccc(-n2c(COc3ccc(Cl)cc3)nnc2SCc2ccc(C#N)cc2)cc1	0%	-6%	15%	2%	i	?
